Data on 68 molecules can be found in PubChem BioAssay AID1240 (Sanford-Burnham Center for Chemical Genomics, 2008).

SMILES strings stand for the structures. Among all 50,000 compounds or so, about 800 (1.6%) showed an effect of 50% or more. Many of the other results were omitted from the sample, so strong results are more common in it than they were.

For this assay, the target named is Bcl-2-like protein 10 (Homo sapiens) (UniProt Q9HD36). The assay is described as follows: Phenotype converters, Bcl-B/TR3 peptide binding displacement, primary biochemical FP (AID 1240).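 Also: 0% = Bcl-B with tracer peptide and DMSO and 100% = tracer peptide lacking Bcl-B.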 The note with it: GST-Bcl-B / FITC-TR3 peptide fluorescence polarization; stronger effect = higher value; compound at 3.75 mg/L. (Fluorescence polarisation rises when a labelled molecule tumbles more slowly, as on binding a larger partner.)
Chain of Bcl-2-like protein 10 (Homo sapiens) (Q9HD36 whole entry, looked up): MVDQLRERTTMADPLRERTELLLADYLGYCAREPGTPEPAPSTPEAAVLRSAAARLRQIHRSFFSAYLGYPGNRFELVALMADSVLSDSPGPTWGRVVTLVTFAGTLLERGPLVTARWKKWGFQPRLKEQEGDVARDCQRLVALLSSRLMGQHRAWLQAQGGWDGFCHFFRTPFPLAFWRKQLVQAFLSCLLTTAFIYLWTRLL
As for `COC(=O)C1=C(C)N(C)C(C)=C(C(=O)OC)C1c1ccc(Br)cc1`, the displacement worked out at -10.8%. With `FC(F)(F)c1ccccc1CN1CCN(Cc2c[nH]c3ccccc23)CC1`, the displacement worked out at -5.2%. Turning to `CCOc1ccc2c(=O)c(-c3nc4ccccc4s3)coc2c1`, the displacement turned out to be 7.8%.

Consider `Cc1nnc(C)n1/N=C/c1ccc(O)c(O)c1`, for which the displacement was 15.9%. Take `COc1ccc(Br)cc1C1C(C(=O)OCCOC(C)C)=C(C)NC2=C1C(=O)CCC2` (stereo not drawn): the displacement was -2.6%. Turning to `NC(=O)c1ccccc1N=Cc1cc(Cl)cc(Cl)c1O`, the displacement is -7.2%. As for `CCCCOc1cccc(NC(=O)c2cccc([N+](=O)[O-])c2C)c1`, the displacement was 5%. As to `CC(C)c1ccc(C2OC3(C(=O)c4ccccc4C3=O)C3C(=O)N(c4ccc(Cl)c(Cl)c4)C(=O)C23)cc1` (stereo not drawn), the displacement was 4.5%. For `CCOC(=O)C1=C(O)/C(=C\c2ccc(OCC)cc2)N=C1C`, the displacement was determined as 18.1%. As to `COc1ccccc1NC(=O)C1=C(C)NC(=S)NC1c1ccccc1OC` (stereo not drawn), the displacement was 6%. As for `N/C(=N\OC(=O)c1ccc(Br)cc1)c1ccc(Cl)cc1`, the displacement amounted to 2.2%. The same measure for `CCOc1ccc(N(CC(=O)Nc2ccccc2OCC)S(=O)(=O)c2ccc(SC)cc2)cc1`: 15.2%; for `CCOc1cc(-c2ccc(OC)cc2)[o+]c2c1ccc1ccccc12`: 6.2%.

For the molecule `O=C1CC(N(Cc2ccco2)C(=S)NCCc2ccccc2)C(=O)N1c1ccc(F)cc1` (stereo not drawn), the displacement is 27.4%. Regarding `O=C(NC(=S)Nc1ccc2oc3ccccc3c2c1)c1ccccc1`, the displacement was found to be 91.8%. Regarding `Cc1c(Cl)cccc1-c1ccc(/C=C/c2cc(C(F)(F)F)[nH]c(=O)n2)o1`, the displacement is -60.9%.

For `Cc1ccc(/C=C2\SC(=S)N(c3ccc(F)cc3)C2=O)o1`, the displacement was found to be 101%. For `NC(=O)SCC(=O)Nc1ccccc1O`, the displacement is 4.9%. As for `Cc1ccc(/C=C(/C#N)C(=O)Nc2cccc(Br)c2)o1`, the displacement came out at -37.3%. Turning to `O=C(Nc1ccc(OC(F)(F)F)cc1)c1cccc([N+](=O)[O-])c1`, the displacement was -1.6%. With `O=C1OC(c2ccccc2F)=N/C1=C\c1cccc(I)c1`, the displacement came out at -0.4%. In the case of `CC1S/C(=N/N=C/c2ccccc2Cl)NC1=O` (stereo not drawn), the displacement stood at 1.2%. In the case of `COc1cc(/C=C2\SC(NC(C)=O)=NC2=O)cc2sc(=O)oc12`, the displacement was determined as 24.7%. In the case of `Cc1cc([N+](=O)[O-])ccc1NCc1cccc(C(F)(F)F)c1`, the displacement is 2.6%. `CCOc1cccc(-c2cc(C(=O)Nc3nnc(C)s3)c3ccccc3n2)c1`: the displacement was 135%.

Consider `CCOc1ccc(-n2c(O)c(C=C3C=CC=N3)c(=O)[nH]c2=O)cc1`, for which the displacement was 13.1%. On to `O=C1NC(=O)N(c2ccc(Br)cc2)C(=O)/C1=C/c1ccc(-c2cccc([N+](=O)[O-])c2)o1`, for which the displacement was 138%. For the molecule `Cc1cc(Cl)ccc1OCC(=O)Nc1nc2ccc(Cl)cc2s1`, the displacement was -7.8%. As for `COc1ccc(C(=O)N2CCN(Cc3ccc4c(c3)OCO4)CC2)cc1OC`, the displacement is 10.6%.

In the case of `CCOc1cccc(-c2cc(C(=O)Nc3cc(C)ccn3)c3ccccc3n2)c1`, the displacement was determined as 2%.

`Cc1ccc(C=C2C(=O)NC(=O)N(c3cccc(Cl)c3)C2=O)s1`: the displacement is 87.1%. On to `CCOC(=O)C1=C(O)/C(=C/c2cccc(O)c2)SC1=Nc1ccc([N+](=O)[O-])cc1`, for which the displacement is -1.1%.

With `CC1=C(C(=O)Nc2ccc(C)cc2)C(c2ccccc2Br)NC(=S)N1` (stereo not drawn), the displacement was 84.9%. The same measure for `CCOC(=O)c1c(NC(=O)c2ccc(Cl)cc2Cl)sc(C(=O)Nc2ccccc2C)c1C`: 1.3%. With `CCOC(=O)c1ccccc1N(C(=O)C(F)(F)F)C1C=CS(=O)(=O)C1` (stereo not drawn), the displacement was determined as -3.1%.

Turning to `O=C1/C(=C/c2ccc3c(c2)OCO3)SC(=S)N1Cc1ccco1`, the displacement amounted to 94.5%. With `Cc1cc(C=C2C(=O)NC(=O)NC2=O)c(C)n1-c1ccc(N2CCOCC2)cc1`, the displacement stood at 126%. For `O=c1/c(=C\c2ccccc2OCc2cccc3ccccc23)sc2nc3ccccc3n12`, the displacement was 104%. In the case of `O=C1/C(=C\c2ccc3c(c2)OCO3)SC(=S)N1CCc1ccccc1`, the displacement was -2.3%.

As for `O=C(NC1CCCCC1)c1ccc(Cl)c(Cl)c1`, the displacement was 3.3%. On to `CCOC(=O)C1=C(C)N=c2s/c(=C\c3ccc(C)o3)c(=O)n2C1c1ccc(SC)cc1` (stereo not drawn), for which the displacement was 65.3%. For the molecule `COc1cc(/C=C2\N=C(c3ccccc3)OC2=O)cc(Br)c1OCc1c(C)no[n+]1[O-]`, the displacement amounted to -1.1%. For `O=C1OC(c2ccc(Br)cc2)=C/C1=C\C=C\c1ccccc1`, the displacement is -8.3%. For `Cc1ccsc1/C=C1\SC(=S)N(c2c(C)n(C)n(-c3ccccc3)c2=O)C1=O`, the displacement was determined as 6.6%. With `CCC(=NCc1ccccc1)c1c(C(F)(F)F)[nH]n(-c2nc3ccccc3s2)c1=O`, the displacement came to -13.5%. As for `CN(C)/C=C1\C(=O)N/C(=C/c2ccc(Br)cc2)C1=O`, the displacement is 7.9%. With `Clc1ccc(CN2CCN(/N=C/c3ccc(Br)s3)CC2)cc1`, the displacement was found to be 14.6%. The same measure for `CCOn1c(=O)c(C)[n+]([O-])c2ccccc21`: 14.9%.

Regarding `CCOc1cc(/C=C2/SC(=S)N(C)C2=O)ccc1OS(=O)(=O)c1ccc(C)cc1`, the displacement was -1.9%. Take `COc1ccc(-n2c(O)c(C=Nc3cccc(Cl)c3)c(=O)[nH]c2=O)cc1`: the displacement worked out at 14.2%. Turning to `CCOC(=O)C1=C(N)Oc2c(ccc3ccccc23)C1c1ccc(OC)cc1` (stereo not drawn), the displacement was 108%. With `CC(C)C1=NN2C(=N)/C(=C/c3ccc(-c4cccc([N+](=O)[O-])c4)o3)C(=O)N=C2S1`, the displacement was determined as 173%. The same measure for `COc1ccc(/C=C2/SC(=O)NC2=O)c(OC)c1`: 4.9%; for `COc1ccc(-c2noc(-c3ccc(C)c([N+](=O)[O-])c3)n2)cc1`: -0.4%; for `O=C1c2cccc3cccc(c23)C(=O)N1Nc1ccc([N+](=O)[O-])cc1`: 3.8%.

On to `COc1ccc(C(C)N(C)CCC(c2ccccc2)c2ccccc2)cc1OC` (stereo not drawn), for which the displacement was 5.7%. In the case of `N=C1S/C(=C\c2ccc3c(c2)OCO3)C(=O)N1c1ccc(F)cc1`, the displacement turned out to be 2.6%. As for `CC(C)N(Cc1ccccc1)S(=O)(=O)c1ccc(F)cc1`, the displacement came out at 12.3%. With `O=C(Nc1ccc2c(c1)Cc1ccccc1-2)c1cc2ccccc2o1`, the displacement is 134%. The same measure for `COc1c(Cl)ccc(Cl)c1C(=O)NCCc1ccccc1`: -18.4%. The same measure for `COc1ccc(N2C(=O)NC(=O)/C(=C/c3cccc(OCc4ccccc4F)c3)C2=O)cc1`: 0.1%; for `O=C(Nc1cccc(Oc2ccc3c(c2)C(=O)N(c2ccccc2)C3=O)c1)c1cccc([N+](=O)[O-])c1`: 12.7%. For the molecule `OCCNCCOc1cccc(Cl)c1Cl`, the displacement stood at 2.8%.

Take `O=C(COc1ccccc1Cl)Nc1ccc2oc(-c3ccncc3)nc2c1`: the displacement came out at 136%. Consider `CCOC(=O)c1c(NC(=O)CC2Nc3ccccc3NC2=O)sc2c1CCCC2` (stereo not drawn), for which the displacement was found to be 130%. For the molecule `COc1ccc(Br)cc1C(=O)Nc1ccc(-c2nc3ncccc3o2)cc1`, the displacement came to 5.4%. In the case of `Cc1c(C(=O)Nc2ccc(Cl)cn2)oc2ccccc12`, the displacement was 15.4%. As to `CCOc1ccc(C(=O)Nc2ccc([N+](=O)[O-])cc2)cc1Cl`, the displacement turned out to be -9.7%.
